CYP2C9 inhib: inhibitors of human CYP2C9; P11712; CYP2C9 Supersomes, luciferin-H conversion, luminescence; inhibition, % at 5 µM; hit rate 20% among 96,000; AID 777;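 active = blocking of liver enzyme CYP2C9 beyond about 50% at 5 µM, limit read from the data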
PostGolgi yeast: growth inhibition of a yeast mutant, post-Golgi transport screen. post-Golgi transport phenotypic cell assay. inhibition, % at 10 µM. hit rate 0.9% among 98,000;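 note: yeast cells grown in 1536-well plates; yeast grown about 18 h at 30C before absorbance read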
CYP2C19 activ: activators of human cytochrome P450 2C19. P33261. recombinant CYP2C19, luciferin-H EGE luminescence; hits give high values; 0 = fully inhibited enzyme, 1 = untreated enzyme. activation factor at 5 µM. 96,000 tested, under 10 active. AID 1025;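 active = activation factor of at least 2 at 5 µM in the primary screen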
Target sequence (P33261 whole entry, looked up): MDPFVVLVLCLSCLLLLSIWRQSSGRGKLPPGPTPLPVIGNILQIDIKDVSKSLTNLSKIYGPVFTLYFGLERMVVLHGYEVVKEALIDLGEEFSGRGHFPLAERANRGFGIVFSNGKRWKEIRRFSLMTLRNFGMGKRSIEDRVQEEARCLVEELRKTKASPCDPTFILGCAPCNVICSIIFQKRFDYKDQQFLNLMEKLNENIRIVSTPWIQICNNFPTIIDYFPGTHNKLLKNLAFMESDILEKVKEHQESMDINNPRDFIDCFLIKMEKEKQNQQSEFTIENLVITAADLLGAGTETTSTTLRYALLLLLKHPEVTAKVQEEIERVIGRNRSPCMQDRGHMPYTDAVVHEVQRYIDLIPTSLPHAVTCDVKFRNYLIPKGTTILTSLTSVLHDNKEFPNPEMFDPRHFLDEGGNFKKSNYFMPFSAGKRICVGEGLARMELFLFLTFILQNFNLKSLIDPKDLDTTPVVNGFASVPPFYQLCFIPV
CYP2C19 inh: inhibitors of human CYP2C19; CYP2C19 Supersomes, luciferin-H EGE luminescence, 30 min; inhibition, % at 5 µM; hit rate 21% among 96,000; AID 778;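 active = CYP2C19 inhibition above a set limit at 5 µM in the primary screen, cut at about 50% in these data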
PostGolgi ctrl: inhibits growth of the yeast control strain | inhibition, % at 10 µM | hit rate 5% among 98,000 | efflux-deficient yeast background strain, growth absorbance A615, 16 h
CYP2C9 activ: activators of human CYP2C9. P11712. recombinant CYP2C9, luciferin-H conversion, luminescence; hits give high values; factor 1 = untreated enzyme, 0 = blocked. hit rate 1.4% among 96,000. activation factor at 5 µM. AID 1024;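 active = activation factor of 2 or more for CYP2C9 at a 5 µM dose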
A number is an active result; n = inactive; x = no result shown. Hits are enriched below; roughly 32% of the tested compounds scored in any of these assays. Cut-off read from the data, not from the text of the source, unless noted: active = inhibition above about 30%; inactive = the rest.

SMILES	CYP2C9 inhib	PostGolgi yeast	CYP2C19 activ	CYP2C19 inh	PostGolgi ctrl	CYP2C9 activ
COc1ccc(NC(=O)CSc2nc3ccccc3cc2Cc2ccccc2)cc1	n	n	n	85	n	n
CC1CCCCN1S(=O)(=O)c1ccc(C(=O)Nc2sccc2C(N)=O)cc1 (stereo not drawn)	97	n	n	n	n	n
CC1CN(C(=O)CSc2nc(-c3ccccc3)cs2)CC(C)O1 (stereo not drawn)	n	n	n	93	n	n
CC(C)n1cc(NC(=O)c2cc(-c3ccccc3)on2)cn1	n	n	n	n	n	n
CCCn1c(SCC(=O)Nc2c(C)cccc2CC)nnc1C(C)C	n	n	n	n	n	n
CCSc1ccc2nnc(-c3cccc(F)c3)n2n1	n	n	n	n	n	n
COc1ccc(-n2c(Cc3cccn3C)nnc2SCC(=O)Nc2ccccc2)cc1	80	n	n	n	n	n
CCOC(=O)CC1ON(C)C(=O)N1c1ccc([N+](=O)[O-])cc1 (stereo not drawn)	n	n	n	98	n	n
COc1ccnc(Oc2ccc(F)cc2)c1C(=O)N/C=N/OCc1c(Cl)cccc1Cl	75	n	n	52	n	n
CC1(O)N(Cc2ccccc2)C(=O)OC12CCCCC2 (stereo not drawn)	n	n	n	74	46	n
COc1ccc(C(C)C)cc1S(=O)(=O)n1cnc(C)c1	n	n	n	n	n	n
O=S(=O)(c1ccc(OCC(O)CN2CCN(c3ccc(F)cc3)CC2)cc1)N1CCOCC1 (stereo not drawn)	n	n	n	n	n	n
COc1ccc(-n2nc(C(=O)NCC(=O)NCc3ccco3)c3ccccc3c2=O)c(OC)c1	72	n	n	n	n	n
CCOC(=O)CC(=O)CSc1nc(C)cc(-c2cccnc2)c1C#N	72.6	n	n	n	n	n
O=C(Nc1nc2ccccc2s1)C1CC(=O)N(c2ccc(F)cc2)C1 (stereo not drawn)	n	n	n	n	n	n
CCOC(=O)c1ccccc1NC(=O)COC(=O)c1ccc(C)c(S(=O)(=O)N2CCOCC2)c1	61	n	n	n	n	n
Cc1noc(C)c1C(=O)N1CCCC1	n	n	n	n	n	n
O=C(c1ccc(F)cc1F)N(Cc1ccccn1)Cc1ccco1	n	n	n	73	n	n
CCc1cc2c(=O)c(Oc3ccccc3F)c(C)oc2c(CN(C)C)c1O	n	51	n	n	n	n
N#Cc1c(N)oc(-c2ccccc2)c1-c1ccccc1	55.9	n	n	74.7	n	n
CCC(C)S(=O)(=O)c1snnc1C (stereo not drawn)	n	n	n	n	n	n
Cc1ccc(OC(C)c2nnc(N)s2)cc1Cl (stereo not drawn)	n	n	n	68	n	n
O=C(O)c1ccccc1C(=O)NCC(O)COCC1CC=CCC1 (stereo not drawn)	n	n	n	92	n	n
O=C(c1cccn2c(=O)c3ccccc3nc12)N1CCN(c2ccccn2)CC1	59	n	n	n	n	n
Cc1csc2ncc(C(=O)NCc3ccccn3)c(=O)n12	x	n	x	x	n	x
SMILES	CYP2C9 inhib	PostGolgi yeast	CYP2C19 activ	CYP2C19 inh	PostGolgi ctrl	CYP2C9 activ
CC(=O)c1ncnn1CC(=O)c1ccc(Cl)cc1Cl	n	n	n	61	n	n
CCOC(=O)CSc1nc2sccc2c(=O)[nH]1	n	n	n	n	n	n
Cc1ccccc1OCCN1C(=O)NC2(CCc3ccccc32)C1=O (stereo not drawn)	n	n	n	n	n	2
COc1ccc(C(=O)COC(=O)CSCc2c(C)noc2C)cc1OC	n	n	n	64	n	n
Oc1c(C(c2cccc(F)c2)N2CCN(Cc3ccccc3)CC2)sc2ncnn12 (stereo not drawn)	x	n	x	x	n	x
CC1CCN(C2=NC(=O)/C(=C/c3cn(-c4ccccc4)nc3-c3cccc(S(=O)(=O)N(C)C)c3)S2)CC1	56	n	n	n	n	n
COc1cc(NC(=O)c2cccc3c2C(=O)N(Cc2cccnc2)C3)cc(OC)c1OC	69	n	n	n	n	n
COc1ccc(C2CC(c3cccc(C)c3)n3ncnc3N2)cc1 (stereo not drawn)	61	n	n	96	n	n
COc1ccc(-c2nc(C#N)c(N3CCc4ccccc4C3)o2)cc1OC	n	n	n	55	33	n
COc1ccc(Oc2cc(C(F)(F)F)cnc2C(N)=O)cc1	n	n	n	67	n	n
COc1ccccc1N(C(=O)c1snc(C(N)=O)c1N)C(C(=O)NC1CCCC1)c1ccco1 (stereo not drawn)	n	n	n	62.1	n	n
CN(C(=O)COc1ccc(C(C)(C)C)cc1)C1CCS(=O)(=O)C1 (stereo not drawn)	n	n	n	n	n	n
CCOc1ccc(NC2CCN(C(C)=O)CC2)cc1	n	n	n	n	n	n
COc1ccc(C)cc1NC(=O)CN1CCN(S(=O)(=O)c2ccc(C(C)C)cc2)CC1	88	n	n	86	n	n
C(=N\c1nccs1)/Nc1nccs1	n	n	n	n	n	n
FC(F)(F)c1ccc(N2CCN(c3ncnc4c3nnn4Cc3ccccc3)CC2)nc1	n	n	n	n	n	n
O=C(NCc1ccccc1C(F)(F)F)C12CN(Cc3ccccc3)CC1C(c1ccc([N+](=O)[O-])cc1)=NO2 (stereo not drawn)	n	n	n	n	n	n
CC(C)C(=O)N1CCN(c2ccccc2N)CC1	n	n	n	n	n	n
Cc1cc(=O)oc2c(C)c(OCC(=O)N(C)C)ccc12	n	n	n	n	n	n
CCN(CC)c1ccc(C(=O)OCC(=O)NC2CCCCC2C)cc1 (stereo not drawn)	n	n	n	n	n	n
O=C(C1CC1)N1CCN=C1SCc1ccccc1	n	n	n	83.0	n	n
COc1ccc(C)cc1NC(=O)c1cc2ccccc2cc1OCC(=O)NCc1ccco1	n	n	n	n	n	n
CCOc1ccccc1OCC(=O)Nc1nnc(COC)s1	x	n	x	x	n	x
CN1CCN(S(=O)(=O)c2cccc(C(=O)NC3CCCc4ccccc43)c2)CC1 (stereo not drawn)	n	n	n	n	n	n
CC1(C)NC(=O)N(c2ccccc2Cl)C1(C)NO (stereo not drawn)	n	n	n	n	n	n
SMILES	CYP2C9 inhib	PostGolgi yeast	CYP2C19 activ	CYP2C19 inh	PostGolgi ctrl	CYP2C9 activ
Cc1ccc(-n2ncc3c2ncn2c(-c4ccncc4)nnc32)cc1	n	x	n	n	x	n
COc1ccc(C2CC(c3cccc(C)c3)n3nc(N)nc3N2)cc1 (stereo not drawn)	n	n	n	n	n	n
Cc1cc(C)n(-c2ccc(C(=O)NCc3cccs3)cc2)n1	n	n	n	n	n	n
CCC(C)C(=O)N1c2ccccc2C(=C2SC(C(=O)OC)=C(C(=O)OC)S2)C(=S)C1(C)C (stereo not drawn)	72	n	n	76	n	n
CCNC(=O)C1CC(=O)N(c2ccc(Br)cc2)C1 (stereo not drawn)	n	n	n	70.3	n	n
COc1ccc(C(=O)CSC2=C(C#N)C3(CCCCC3)C(C#N)=C(N)N2)cc1	98.0	n	n	99.8	n	n
N#CC1=C(SCC(N)=O)NC(=O)CC1c1ccccc1Cl (stereo not drawn)	n	n	n	n	n	n
Cc1ccc(C(c2nnnn2C2CCCCC2)N2CCN3CCCC3C2)cc1 (stereo not drawn)	n	n	n	n	n	n
COc1cccc(NCc2cc3c(C(C)(C)C)nn(-c4ccccc4)c3[nH]c2=O)c1	81.6	n	n	n	n	n
CCn1c(CSc2nnc(-c3ccoc3C)n2C)nc2cc(S(=O)(=O)N(C)C)ccc21	x	n	x	x	38	x

Screening results: PubChem BioAssay, several laboratories
